In PubChem BioAssay (NCATS):
Where “and” joins values, the source holds several entries; their conditions need not be identical. Equal entries are not always repeated. Results filed as inconclusive are left out. Calls of active or inactive are those of the source. Unless noted, calls come from the whole dose curve; as a rule, active = well fitted curve in the direction sought with a large enough effect; inconclusive = small, poorly fitted or top-dose-only effect, or another doubt; inactive = no such curve, though single readings can be large; an effect the other way counts as inactive or inconclusive.

Experiments:
[1] = Cell Viability - NIH 3T3 (AID 541); conditions: NIH 3T3 cell viability, qHTS; activity change, negative = cytotoxicity: at 92.2 µM (top of the series);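 note: plate controls were DMSO alone for no effect and tamoxifen positive control for full effect; nearly all actives have a fitted effect of over 25% in size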
Outline: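 Luminescent ATP signal (CellTiter-Glo) served as the viability read-out after NIH 3T3 cells were exposed to compounds over a concentration range for 40 hr at 37 °C. Hill-equation modelling of concentration-response data gave AC50.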

[2] = Cell Viability - H-4-II-E (AID 543); note: % is set by controls: 0 for no effect and ±100 for the full control effect; nearly all actives have a fitted effect of over 35% in size
Outline: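 Luminescent ATP signal (CellTiter-Glo) served as the viability read-out, with cytotoxicity seen as a concentration-dependent ATP drop. Cells were treated for 40 hours in complete medium. AC50 values derive from Hill-equation modelling.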

[3] = Cell Viability - LYMP2-005 (AID 967);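 note: plate controls were DMSO only for no effect and 92 µM tetraoctylammonium bromide control for full effect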
Outline: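 qHTS viability screen in LYMP2-005 cells: 24 h at 37 C with compound, ATP luminescence via CellTiter-Glo, AC50 from Hill curves.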

[4] = Cell Viability - LYMP2-020 (AID 986);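 note: plate controls were DMSO only for no effect and tetraoctylammonium bromide at 92 µM for full effect; nearly all actives have a fitted effect of over 55% in size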
Outline: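 Luminescent ATP signal (CellTiter-Glo, 30 min at room temperature) is the read-out after 24 h compound treatment of lymphoblastoid cells at 37 C. AC50 values come from Hill-equation fits across concentrations.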

[5] = target: Peroxisome proliferator-activated receptor delta (Homo sapiens) (UniProt Q03181); assay: qHTS assay for small molecule agonists of peroxisome proliferator-activated receptor delta signaling (AID 588534; calls by dose curve;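 note: 0% = DMSO basal wells and 100% = positive control agonist at 10 µM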)
Peroxisome proliferator-activated receptor delta (Homo sapiens), sequence (Q03181 whole entry, looked up): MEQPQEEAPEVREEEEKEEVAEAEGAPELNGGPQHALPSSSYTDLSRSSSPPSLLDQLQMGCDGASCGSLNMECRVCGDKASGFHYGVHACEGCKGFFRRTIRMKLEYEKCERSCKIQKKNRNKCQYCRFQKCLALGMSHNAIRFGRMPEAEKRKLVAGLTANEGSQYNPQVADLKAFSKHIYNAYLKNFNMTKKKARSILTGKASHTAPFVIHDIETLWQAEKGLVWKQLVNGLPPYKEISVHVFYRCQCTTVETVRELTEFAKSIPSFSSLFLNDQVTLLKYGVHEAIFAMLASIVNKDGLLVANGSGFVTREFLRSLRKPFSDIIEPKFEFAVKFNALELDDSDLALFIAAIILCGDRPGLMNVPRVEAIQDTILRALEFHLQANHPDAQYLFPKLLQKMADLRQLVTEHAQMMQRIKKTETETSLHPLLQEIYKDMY
Outline: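 Fluorescence from CCF4 substrate cleavage by beta-lactamase reporter, read 2 hrs at RT, measured agonist activity. Compounds were tested with 18 hrs exposure at 37 C. Concentration-response data fitted to Hill equation.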

[6] = qHTS assay for small molecule antagonists of peroxisome proliferator-activated receptor delta signaling (AID 588535; active = well fitted inhibition curve with a large enough effect in the signal ratio, with a control signal flat, not every such curve was filed as active; the % refers to the signal ratio;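 for max response: cells co-treated with a PPAR-delta agonist as stimulator during compound exposure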); conditions: HEK293T PPARd-UAS-bla, beta-lactamase FRET ratio, 18 h; 460 nm channel
Outline: (§1)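 HEK293T PPAR-delta-UAS-bla cells, 4000/well, 2% charcoal/dextran FBS; 5 h 37 C; cpd titration; 18 h 37 C; CCF4 2 h RT; FI 460/530 nm; Hill fit → IC50, efficacy.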

[7] = target: Peroxisome proliferator-activated receptor delta (Homo sapiens) (UniProt Q03181); assay: as above
Outline: as §1

[8] = target: Peroxisome proliferator-activated receptor gamma (Homo sapiens) (UniProt P37231); assay: qHTS assay for small molecule antagonists of peroxisome proliferator-activated receptor gamma signaling (AID 588537; active = well fitted inhibition curve with a large enough effect in the signal ratio, with a control signal flat, not every such curve was filed as active; the % refers to the signal ratio;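 note: reporter cells co-stimulated with 50 nM rosiglitazone agonist during compound treatment; % of control where 0% means no effect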)
Peroxisome proliferator-activated receptor gamma (Homo sapiens), sequence (P37231 whole entry, looked up): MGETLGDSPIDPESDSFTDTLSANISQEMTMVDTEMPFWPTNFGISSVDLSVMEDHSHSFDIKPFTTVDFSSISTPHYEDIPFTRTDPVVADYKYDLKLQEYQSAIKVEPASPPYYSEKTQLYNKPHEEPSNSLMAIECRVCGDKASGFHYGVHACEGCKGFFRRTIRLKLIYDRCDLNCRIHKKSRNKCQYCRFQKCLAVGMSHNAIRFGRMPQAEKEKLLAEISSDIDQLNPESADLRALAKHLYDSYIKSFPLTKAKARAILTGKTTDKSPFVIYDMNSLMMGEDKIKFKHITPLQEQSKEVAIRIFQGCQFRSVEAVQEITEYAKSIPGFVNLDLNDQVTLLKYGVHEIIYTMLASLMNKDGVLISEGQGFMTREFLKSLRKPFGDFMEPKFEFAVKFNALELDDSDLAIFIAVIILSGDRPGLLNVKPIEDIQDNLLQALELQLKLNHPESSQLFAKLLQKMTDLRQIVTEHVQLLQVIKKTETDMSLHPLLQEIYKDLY
Outline: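 Antagonist mode, beta-lactamase reporter in HEK293; charcoal/dextran FBS 1%; 3000 cells/well, 37 C 6-6.5 h; cpd titration + rosiglitazone 50 nM final, 16 h 37 C; CCF4, 2 h RT; 460/530 nm; Hill fit → IC50, efficacy.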

[9] = target: Vitamin D3 receptor (Homo sapiens) (UniProt P11473); assay: qHTS assay for small molecule agonists of vitamin D receptor signaling (AID 588543; calls by dose curve;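 note: 0% = DMSO basal and 100% = reference agonist control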)
Vitamin D3 receptor (Homo sapiens), sequence (P11473 whole entry, looked up): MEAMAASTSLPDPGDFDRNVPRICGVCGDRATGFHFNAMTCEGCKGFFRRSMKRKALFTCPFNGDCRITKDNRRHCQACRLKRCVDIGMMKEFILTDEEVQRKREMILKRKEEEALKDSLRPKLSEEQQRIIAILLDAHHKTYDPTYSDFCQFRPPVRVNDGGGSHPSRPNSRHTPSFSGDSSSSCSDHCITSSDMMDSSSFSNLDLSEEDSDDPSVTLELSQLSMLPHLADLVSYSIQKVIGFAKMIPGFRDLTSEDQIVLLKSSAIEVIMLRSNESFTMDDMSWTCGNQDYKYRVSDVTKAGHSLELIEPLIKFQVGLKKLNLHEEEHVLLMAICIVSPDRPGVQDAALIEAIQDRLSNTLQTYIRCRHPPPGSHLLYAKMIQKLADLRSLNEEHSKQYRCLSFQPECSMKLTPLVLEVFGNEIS
Outline: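 qHTS in agonist mode: compound titrations stimulate a VDR-driven β-lactamase reporter in HEK293T cells over 16 h at 37 °C. Response normalized to 50 nM 1α,25-dihydroxyvitamin D3 = 100%, DMSO = 0%; Hill fitting gives EC50 and maximal response.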

[10] = target: Thyroid hormone receptor beta (Homo sapiens) (UniProt P10828); assay: qHTS assay for small molecule agonists of thyroid hormone receptor beta signaling (AID 588545; calls by dose curve)
Thyroid hormone receptor beta (Homo sapiens), sequence (P10828 whole entry, looked up): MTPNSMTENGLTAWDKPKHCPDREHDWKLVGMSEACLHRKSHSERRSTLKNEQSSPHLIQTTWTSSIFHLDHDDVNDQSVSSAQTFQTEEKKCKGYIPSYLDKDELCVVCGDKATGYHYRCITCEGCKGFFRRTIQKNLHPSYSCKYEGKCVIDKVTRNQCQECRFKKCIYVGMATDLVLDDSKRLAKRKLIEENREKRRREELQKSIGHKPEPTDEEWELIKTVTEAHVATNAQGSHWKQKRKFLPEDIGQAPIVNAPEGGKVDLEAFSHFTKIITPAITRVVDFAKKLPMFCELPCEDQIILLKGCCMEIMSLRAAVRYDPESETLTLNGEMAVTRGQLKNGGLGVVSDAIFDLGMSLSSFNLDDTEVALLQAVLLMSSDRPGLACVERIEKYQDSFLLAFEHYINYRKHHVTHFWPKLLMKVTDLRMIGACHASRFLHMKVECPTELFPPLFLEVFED
Outline: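 Agonist-mode beta-lactamase reporter assay, HEK 293 cells, 2% charcoal/dextran FBS; cells plated 4 hrs, compound 18 hrs at 37 C, CCF4 2 hrs RT. Normalized to 10 nM T3 (100%) and DMSO (0%); Hill fit gives EC50, efficacy.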

[11] = qHTS assay for small molecule activators of the p53 signaling pathway (AID 651743; active = well fitted activation curve with a large enough effect in the signal ratio, not every such curve was filed as active; the % refers to the signal ratio; note: % of control where 0% means no effect); conditions: HCT-116 p53RE-bla, beta-lactamase FRET ratio, 16 h; activation: stronger effect = higher value
Outline: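 Read-out is fluorescence intensity from the LiveBLAzer B/G FRET substrate, added for 2 hours at room temperature after HCT-116 p53RE-bla cells had been incubated with compounds for 16 hours at 37 C.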

[12] = qHTS assay for small molecule activators of the nuclear factor-kappa B (NF-kB) signaling pathway (AID 651749; active = well fitted activation curve with a large enough effect in the signal ratio; the % refers to the signal ratio; note: % of control where 0% means no effect); conditions: NF-kB-bla ME-180 cells, beta-lactamase FRET ratio, 16 h; stronger effect = higher value
Outline: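 Readout: beta-lactamase reporter driven by an NF-kB response element, detected fluorescently as loss of FRET. Cells were the ME-180 line, treated 16 hr at 37C with pin-transferred compound.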

[13] = Cell Viability - LYMP2-010 (AID 981); note: % is set by controls: 0 for no effect and ±100 for the full control effect; nearly all actives have a fitted effect of over 55% in size
Outline: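 Luminescent ATP signal (CellTiter-Glo) served as the viability read-out. Cells of the human lymphoblastoid line were treated with compound over a concentration range for 24 hours at 37 C, and AC50 values came from Hill-equation modeling.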

[14] = target: Bile acid receptor (Homo sapiens) (UniProt Q96RI1); assay: qHTS assay for small molecule agonists of farnesoid X receptor signaling (AID 588527; calls by dose curve;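 note: 0% = vehicle basal and 100% = reference agonist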); conditions: HEK293T FXR-UAS-bla, beta-lactamase ratio, 16 h; stronger effect = higher value
Bile acid receptor (Homo sapiens), sequence (Q96RI1 whole entry, looked up): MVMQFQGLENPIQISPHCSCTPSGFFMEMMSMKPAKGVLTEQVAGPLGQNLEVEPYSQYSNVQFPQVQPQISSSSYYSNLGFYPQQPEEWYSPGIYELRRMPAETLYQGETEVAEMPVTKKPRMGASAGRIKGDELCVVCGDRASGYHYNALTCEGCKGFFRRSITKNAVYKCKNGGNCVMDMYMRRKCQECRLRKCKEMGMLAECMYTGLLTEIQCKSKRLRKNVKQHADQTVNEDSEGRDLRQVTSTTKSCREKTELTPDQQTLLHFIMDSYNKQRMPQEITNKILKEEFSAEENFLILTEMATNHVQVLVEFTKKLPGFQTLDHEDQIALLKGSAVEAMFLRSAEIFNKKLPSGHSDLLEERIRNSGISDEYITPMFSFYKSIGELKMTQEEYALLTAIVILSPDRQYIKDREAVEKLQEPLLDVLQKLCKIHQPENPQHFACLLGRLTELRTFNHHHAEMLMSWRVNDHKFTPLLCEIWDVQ
Outline: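 FXR-UAS-bla HEK293T cells (10% dialyzed FBS) preincubated 5-7 h at 37 C, then compounds at up to 92 uM for 16 h at 37 C. CCF4 beta-lactamase read-out after 2 h RT. Normalized to chenodeoxycholic acid (100 uM) and DMSO; Hill fit gave EC50 and efficacy.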

[15] = target: Glucocorticoid receptor (Homo sapiens) (UniProt P04150); assay: qHTS assay for small molecule antagonists of glucocorticoid receptor signaling (AID 588533; active = well fitted inhibition curve with a large enough effect in the signal ratio, with a control signal flat, not every such curve was filed as active; the % refers to the signal ratio;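 note: cells stimulated with 2 nM dexamethasone as agonist; % is set by controls: 0 for no effect and ±100 for the full control effect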)
Glucocorticoid receptor (Homo sapiens), sequence (P04150 whole entry, looked up): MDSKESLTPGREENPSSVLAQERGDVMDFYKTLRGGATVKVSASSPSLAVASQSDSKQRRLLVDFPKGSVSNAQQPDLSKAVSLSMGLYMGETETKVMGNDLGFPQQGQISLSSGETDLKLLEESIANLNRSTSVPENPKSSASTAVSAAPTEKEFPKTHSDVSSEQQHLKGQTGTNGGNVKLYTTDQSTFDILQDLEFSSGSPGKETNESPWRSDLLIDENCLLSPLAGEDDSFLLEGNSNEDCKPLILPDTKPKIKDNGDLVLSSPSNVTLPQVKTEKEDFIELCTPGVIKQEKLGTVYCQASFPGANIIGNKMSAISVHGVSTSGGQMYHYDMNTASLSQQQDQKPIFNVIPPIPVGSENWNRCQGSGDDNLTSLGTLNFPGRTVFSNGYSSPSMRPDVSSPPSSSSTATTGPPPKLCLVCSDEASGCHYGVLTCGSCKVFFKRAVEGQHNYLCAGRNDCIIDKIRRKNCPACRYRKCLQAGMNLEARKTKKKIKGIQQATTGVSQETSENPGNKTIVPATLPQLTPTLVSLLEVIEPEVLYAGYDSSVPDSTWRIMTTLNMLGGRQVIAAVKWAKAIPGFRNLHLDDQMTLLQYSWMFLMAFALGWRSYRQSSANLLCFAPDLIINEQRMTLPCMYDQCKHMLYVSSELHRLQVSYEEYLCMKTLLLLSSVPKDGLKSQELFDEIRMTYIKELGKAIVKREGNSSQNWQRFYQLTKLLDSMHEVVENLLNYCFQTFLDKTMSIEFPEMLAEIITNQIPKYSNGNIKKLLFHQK
Outline: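 Antagonist-mode qHTS: compound titrations added to GRE-bla HeLa cells, then dexamethasone 2 nM final; 18 h, 37 C. CCF4 FRET fluorescence normalized to dexamethasone and DMSO; IC50 from Hill fit.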

[16] = qHTS assay for small molecule agonists of the antioxidant response element (ARE) signaling pathway (AID 651741; active = well fitted activation curve with a large enough effect in the signal ratio; the % refers to the signal ratio; note: % of control where 0% means no effect)
Outline: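 Quantitative HTS in HepG2 cells stably expressing an ARE-beta-lactamase reporter; 16 h compound exposure at 37 C, followed by 2 h room-temperature incubation with LiveBLAzer B/G FRET substrate and fluorescence measurement.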

[17] = qHTS assay for environmental chemicals that activate the Aryl hydrocarbon Receptor (AhR) signaling pathway (AID 651777); conditions: 1A2-DRE human hepatoma cells, luciferase, 24 h; activation: stronger effect = higher value; note: % of control where 0% means no effect; nearly all actives have a fitted effect of over 15% in size
Outline: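 Reporter gene assay: hepatoma cells with DRE/CYP1A2-luciferase, 24 hr compound incubation at 37 C, 5% CO2, luminescence after One-Glo (30 min, RT).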

[18] = Cell Viability - LYMP2-001 (AID 921);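 note: 0% = DMSO only and full inhibition = tetraoctylammonium bromide control wells; nearly all actives have a fitted effect of over 70% in size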
Outline: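 qHTS, 1536-well; lymphoblastoid cells, 24 hr compound, 37 C; ATP by CellTiter-Glo, 30 min RT; luminescence; Hill-fit AC50.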

[19] = target: Estrogen receptor (Homo sapiens) (UniProt P03372); assay: qHTS assay for small molecule antagonists of estrogen receptor alpha signaling (AID 588513; active = well fitted curve in the direction sought with a large enough effect in the signal ratio, with a control signal flat, not every such curve was filed as active; the % refers to the signal ratio; note: % is set by controls: 0 for no effect and ±100 for the full control effect)
Estrogen receptor (Homo sapiens), sequence (P03372 whole entry, looked up): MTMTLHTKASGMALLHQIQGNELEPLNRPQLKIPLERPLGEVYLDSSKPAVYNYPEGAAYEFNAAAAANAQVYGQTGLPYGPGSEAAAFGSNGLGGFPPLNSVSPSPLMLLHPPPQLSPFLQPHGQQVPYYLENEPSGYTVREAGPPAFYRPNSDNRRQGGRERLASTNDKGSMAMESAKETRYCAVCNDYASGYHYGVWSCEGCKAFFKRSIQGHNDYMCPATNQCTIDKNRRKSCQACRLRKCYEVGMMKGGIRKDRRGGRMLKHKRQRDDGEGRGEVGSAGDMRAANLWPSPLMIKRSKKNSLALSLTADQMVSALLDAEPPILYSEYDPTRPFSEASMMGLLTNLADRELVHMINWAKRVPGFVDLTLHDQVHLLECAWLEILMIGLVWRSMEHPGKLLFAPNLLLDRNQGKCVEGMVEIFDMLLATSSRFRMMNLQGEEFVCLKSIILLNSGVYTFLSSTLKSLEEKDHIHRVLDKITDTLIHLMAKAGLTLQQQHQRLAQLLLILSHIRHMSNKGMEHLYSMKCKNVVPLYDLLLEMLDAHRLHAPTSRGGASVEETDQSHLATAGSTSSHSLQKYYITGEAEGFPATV
Outline: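 Cells were plated at 5000/well and incubated 4 h at 37 C. Compounds were added as 1:2 dilution series, duplicates. 17-beta-estradiol (0.5nM final) was added for 18 h before CCF4 detection.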

[20] = target: Glucocorticoid receptor (Homo sapiens) (UniProt P04150); assay: qHTS assay for small molecule agonists of glucocorticoid receptor signaling (AID 588532; active = well fitted curve in the direction sought with a large enough effect in the signal ratio, with a control signal flat; the % refers to the signal ratio;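 note: 100% = dexamethasone at 0.1 µM and 0% = DMSO only wells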); conditions: HeLa MMTV-bla, beta-lactamase ratio, agonist, 18 h; stronger effect = higher value; percent of dexamethasone control, DMSO zero
Outline: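 Using MMTV-bla HeLa cells in medium with 1% stripped FBS and 25 mM HEPES, compounds were titrated and incubated overnight-length (18 h). Beta-lactamase cleavage of CCF4 was quantified by dual-emission fluorescence.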

O=C(O)CBr
-19.5%: max response [6]
inactive: Potency [1] | Potency [2] | Potency [3] | Potency [4] | outcome [5] | outcome [7] | Potency [8] | outcome [9] | Potency [10] | activation [11] -0.316% | activation [12] -0.961%

O=C(O)c1cc(Cl)ccc1Cl
35.4%: max response [6]
inactive: Potency [1] | Potency [2] | Potency [3] | Potency [13] | Potency [4] | activation [14] -1.21% | outcome [15] | outcome [5] | outcome [7] | Potency [16] | activation [17] -1.02%

N#CCCC#N
inactive: Potency [1] | Potency [2] | Potency [18] | Potency [3] | Potency [13] | Potency [4] | Potency [19] | activation [14] -0.443% | outcome [5] | outcome [7] | outcome [9] | Potency [10] | Potency [16] | activation [11] -0.196% | activation [12] 0.61% | activation [17] 0.758%
18.6%: max response [6]

Cc1coc2c1CCC(C)C2 (centres undefined)
-2.44%: max response [6]
inactive: Potency [1] | Potency [2] | Potency [18] | Potency [3] | Potency [19] | activation [20] 1.47% | outcome [15] | outcome [5] | outcome [7] | outcome [9] | Potency [10] | activation [11] -2.44% | activation [12] -0.0074% | activation [17] 1.75%

CC(C)(C)C(O)(CCc1ccc(Cl)cc1)Cn1cncn1 (centres undefined)
-43.6% and 58.8%: max response [6]
inactive: Potency [1] | Potency [2] | Potency [18] | Potency [3] | Potency [13] | Potency [4] | activation [20] 3.38% and -5.28% | outcome [15] | outcome [5] | outcome [7] | Potency [8] | Potency [10] | Potency [16] | activation [11] -3.53% and -2.93% | activation [12] -0.348% and -1.3% | activation [17] 0.583% and 1.83%

[O-][Cl+]O
inactive: Potency [1] | Potency [2] | Potency [18] | Potency [3] | Potency [19] | activation [20] 9.28% | outcome [5] | Potency [10] | Potency [16] | activation [11] 0.903% | activation [12] -0.295% | activation [17] 0.878%

Oc1cc(Cl)ccc1Cl
inactive: Potency [1] | Potency [2] | Potency [18] | Potency [3] | Potency [13] | Potency [4] | activation [20] 0.0862% and 2.52% | outcome [15] | outcome [5] | outcome [7] | Potency [8] | Potency [10] | Potency [16] | activation [11] 0.543% and -4% | activation [12] -0.753% and -0.792% | activation [17] -0.282% and -1.1%
32.2% and -9.59%: max response [6]

C=CCc1cc(OC)c2c(c1)OCO2
inactive: Potency [1] | Potency [2] | Potency [3] | Potency [4] | activation [20] -4.93% | outcome [15] | outcome [5] | Potency [10] | activation [11] -0.222% | activation [12] -0.352%

CCC[N+](=O)[O-]
inactive: Potency [1] | Potency [2] | Potency [13] | Potency [4] | activation [14] 2.98% | outcome [5] | outcome [7] | Potency [8] | outcome [9] | Potency [10] | activation [11] -0.809% | activation [12] -0.704% | activation [17] 1.28%
-21.5%: max response [6]

CC1CC(=O)O1 (centres undefined)
2.28%: max response [6]
inactive: Potency [1] | Potency [2] | Potency [18] | Potency [3] | Potency [13] | Potency [4] | activation [14] -1.6% | activation [20] 4.16% | outcome [15] | outcome [5] | outcome [7] | outcome [9] | Potency [16]

ClC(Br)Br
2.53%: max response [6]
inactive: Potency [1] | Potency [2] | Potency [18] | Potency [3] | Potency [13] | Potency [4] | Potency [19] | outcome [15] | outcome [5] | outcome [7] | Potency [8] | Potency [10] | activation [12] 1.19% | activation [17] 0.329%

CCCCC#N
-3.23%: max response [6]
inactive: Potency [1] | Potency [2] | Potency [18] | Potency [3] | Potency [13] | Potency [19] | outcome [5] | outcome [7] | Potency [16] | activation [11] -7.46% | activation [17] 1.07%

Nc1cc(Cl)ccc1Cl
inactive: Potency [1] | Potency [2] | Potency [3] | activation [20] -3.66% | outcome [15] | outcome [5] | Potency [10] | activation [11] -3.16%

Cc1cccc(N)c1C
inactive: Potency [1] | Potency [2] | Potency [3] | Potency [13] | Potency [4] | Potency [19] | activation [14] -3.96% | outcome [15] | outcome [5] | outcome [9] | Potency [10] | Potency [16] | activation [11] 12.1% | activation [12] -0.847%

Cc1ccc(N)cc1Cl
inactive: Potency [1] | Potency [2] | Potency [18] | Potency [13] | Potency [4] | Potency [19] | Potency [8] | outcome [9] | Potency [10] | activation [12] -0.096%

Clc1ccc(C(Cl)(Cl)Cl)c(Cl)c1
inactive: Potency [1] | Potency [2] | Potency [18] | Potency [3] | Potency [13] | Potency [4] | outcome [5] | outcome [7] | Potency [10] | Potency [16] | activation [12] -0.477% | activation [17] -1.61%
5.85%: max response [6]

CC(C)OC(=O)Cc1ccccc1
inactive: Potency [1] | Potency [2] | Potency [18] | Potency [3] | Potency [13] | Potency [19] | activation [20] 0.809% | outcome [15] | outcome [9] | Potency [10] | Potency [16] | activation [11] -2.84%
